Experimental data as given in article PMC7862700, “An all-to-all approach to the identification of sequence-specific readers for epigenetic DNA modifications on cytosine”.

What was measured:
Experiment in all cases: DAPPL (digital affinity profiling via proximity ligation, sequencing); 10 mM Tris-HCl pH 7.5, 50 mM NaCl, 1 mM DTT, 4% glycerol, room temperature, 30 min; GST-TFs on glutathione beads, 16-mer random dsDNA library, 0.1% formaldehyde crosslink after washing; high values mean tight binding
FLI1 = target: T1, FLI1 (Homo sapiens, UniProt Q01543 1-452); settings: protein: recombinant; tags: N-terminal GST; dsDNA, one strand shown
T1 sequence: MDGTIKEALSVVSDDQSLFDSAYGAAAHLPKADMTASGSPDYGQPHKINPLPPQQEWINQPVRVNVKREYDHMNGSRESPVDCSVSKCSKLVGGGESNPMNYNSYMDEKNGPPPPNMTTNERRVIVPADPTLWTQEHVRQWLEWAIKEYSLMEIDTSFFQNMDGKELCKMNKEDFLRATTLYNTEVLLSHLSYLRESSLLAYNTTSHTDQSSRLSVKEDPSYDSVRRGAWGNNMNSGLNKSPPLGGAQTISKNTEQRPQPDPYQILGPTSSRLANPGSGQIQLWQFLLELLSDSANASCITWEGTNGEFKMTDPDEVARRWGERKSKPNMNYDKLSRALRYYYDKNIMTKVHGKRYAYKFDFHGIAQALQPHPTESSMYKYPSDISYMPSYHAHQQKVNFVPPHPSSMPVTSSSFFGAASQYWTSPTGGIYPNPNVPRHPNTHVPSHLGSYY
How it was run: (§1)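 Each value of binding signal is a hexamer's read frequency for a factor divided by the same hexamer's frequency in the tag-only sample. Barcoded, bead-captured GST fusions of human transcription factors made in yeast were pooled with that sample and incubated with 200 nmole of a random double-stranded 16-mer DNA library in Tris/NaCl/DTT/glycerol buffer at room temperature for 30 min. Washing, 0.1% formaldehyde crosslinking, proximity ligation, PCR and Illumina NextSeq500 sequencing followed.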

ELK1 = target: T2, ELK1 (Homo sapiens, UniProt P19419 1-428); settings: protein: recombinant; tags: N-terminal GST; dsDNA, one strand shown
T2 sequence: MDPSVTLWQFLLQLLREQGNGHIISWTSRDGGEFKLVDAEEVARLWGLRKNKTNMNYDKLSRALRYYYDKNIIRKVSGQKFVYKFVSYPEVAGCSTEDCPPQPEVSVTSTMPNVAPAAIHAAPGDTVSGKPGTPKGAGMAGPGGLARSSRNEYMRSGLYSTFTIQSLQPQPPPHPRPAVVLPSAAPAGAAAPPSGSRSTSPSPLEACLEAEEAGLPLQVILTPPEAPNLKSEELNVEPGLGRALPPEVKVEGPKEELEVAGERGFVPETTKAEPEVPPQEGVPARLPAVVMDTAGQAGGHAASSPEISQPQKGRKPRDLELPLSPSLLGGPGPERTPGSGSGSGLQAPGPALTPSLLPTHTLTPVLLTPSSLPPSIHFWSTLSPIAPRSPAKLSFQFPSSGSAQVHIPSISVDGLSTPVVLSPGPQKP
How it was run: as §1

GABPA = target: T3, GABPA (Homo sapiens, UniProt Q06546 1-454); settings: protein: recombinant; tags: N-terminal GST; dsDNA, one strand shown
T3 sequence: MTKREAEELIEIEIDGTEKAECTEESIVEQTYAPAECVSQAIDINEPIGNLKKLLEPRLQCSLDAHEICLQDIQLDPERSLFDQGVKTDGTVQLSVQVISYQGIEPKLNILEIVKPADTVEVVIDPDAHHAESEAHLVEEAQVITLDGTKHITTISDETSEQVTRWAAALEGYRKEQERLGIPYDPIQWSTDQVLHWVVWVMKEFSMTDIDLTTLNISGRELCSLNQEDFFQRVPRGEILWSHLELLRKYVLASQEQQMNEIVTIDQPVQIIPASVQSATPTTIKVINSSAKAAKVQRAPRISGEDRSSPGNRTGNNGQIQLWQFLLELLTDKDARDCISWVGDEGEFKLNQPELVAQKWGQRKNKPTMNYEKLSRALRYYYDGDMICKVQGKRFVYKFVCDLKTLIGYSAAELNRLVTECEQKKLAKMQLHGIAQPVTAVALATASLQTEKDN
How it was run: as §1

ERG = target: T4, ERG (Homo sapiens, UniProt P11308 1-479); settings: protein: recombinant; tags: N-terminal GST; dsDNA, one strand shown
T4 sequence: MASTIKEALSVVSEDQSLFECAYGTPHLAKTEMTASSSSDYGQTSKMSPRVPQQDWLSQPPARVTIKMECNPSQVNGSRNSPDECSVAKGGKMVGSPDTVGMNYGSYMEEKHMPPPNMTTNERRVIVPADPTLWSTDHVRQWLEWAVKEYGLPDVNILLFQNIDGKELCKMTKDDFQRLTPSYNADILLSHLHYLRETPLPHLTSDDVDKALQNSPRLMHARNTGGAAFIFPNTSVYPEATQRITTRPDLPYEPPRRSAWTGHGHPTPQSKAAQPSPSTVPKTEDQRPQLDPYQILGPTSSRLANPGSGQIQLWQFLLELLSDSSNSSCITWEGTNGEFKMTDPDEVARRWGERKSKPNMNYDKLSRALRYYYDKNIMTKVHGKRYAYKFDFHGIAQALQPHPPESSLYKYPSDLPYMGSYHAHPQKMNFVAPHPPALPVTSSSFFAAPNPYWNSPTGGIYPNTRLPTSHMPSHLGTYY
How it was run: as §1

ELF1 = ELF1 (Homo sapiens, UniProt P32519 1-619); settings: protein: recombinant; tags: N-terminal GST; dsDNA, one strand shown
How it was run: as §1

EHF = target: T5, EHF (Homo sapiens, UniProt Q9NZC4 1-300); settings: protein: recombinant; tags: N-terminal GST; dsDNA, one strand shown
T5 sequence: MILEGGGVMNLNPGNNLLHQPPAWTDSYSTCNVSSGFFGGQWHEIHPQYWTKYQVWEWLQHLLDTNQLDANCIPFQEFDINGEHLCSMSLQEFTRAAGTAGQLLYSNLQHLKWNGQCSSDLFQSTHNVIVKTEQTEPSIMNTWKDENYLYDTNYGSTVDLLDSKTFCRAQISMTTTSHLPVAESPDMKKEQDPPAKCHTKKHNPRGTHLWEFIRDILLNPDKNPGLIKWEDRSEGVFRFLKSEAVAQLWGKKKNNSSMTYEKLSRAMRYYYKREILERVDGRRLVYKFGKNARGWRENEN
How it was run: as §1

SPI1 = SPI1 (Homo sapiens, UniProt P17947 1-270); settings: protein: recombinant; tags: N-terminal GST; dsDNA, one strand shown
How it was run: as §1

SPIB = SPIB (Homo sapiens, UniProt Q01892 1-262); settings: protein: recombinant; tags: N-terminal GST; dsDNA, one strand shown
How it was run: as §1

ELK3 = target: T6, ELK3 (Homo sapiens, UniProt P41970 1-407); settings: protein: recombinant; tags: N-terminal GST; dsDNA, one strand shown
T6 sequence: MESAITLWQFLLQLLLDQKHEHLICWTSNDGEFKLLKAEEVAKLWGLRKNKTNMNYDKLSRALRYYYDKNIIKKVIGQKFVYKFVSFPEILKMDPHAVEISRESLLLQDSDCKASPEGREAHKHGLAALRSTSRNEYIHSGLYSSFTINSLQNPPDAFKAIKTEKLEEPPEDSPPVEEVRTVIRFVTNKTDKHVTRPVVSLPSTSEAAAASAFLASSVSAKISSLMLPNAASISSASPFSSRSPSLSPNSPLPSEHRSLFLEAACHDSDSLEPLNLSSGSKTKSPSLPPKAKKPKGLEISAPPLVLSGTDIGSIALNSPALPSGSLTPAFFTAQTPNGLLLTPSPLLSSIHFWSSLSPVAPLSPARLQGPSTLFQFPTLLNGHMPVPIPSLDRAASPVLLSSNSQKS
How it was run: as §1

FEV = target: T7, FEV (Homo sapiens, UniProt Q99581 1-238); settings: protein: recombinant; tags: N-terminal GST; dsDNA, one strand shown
T7 sequence: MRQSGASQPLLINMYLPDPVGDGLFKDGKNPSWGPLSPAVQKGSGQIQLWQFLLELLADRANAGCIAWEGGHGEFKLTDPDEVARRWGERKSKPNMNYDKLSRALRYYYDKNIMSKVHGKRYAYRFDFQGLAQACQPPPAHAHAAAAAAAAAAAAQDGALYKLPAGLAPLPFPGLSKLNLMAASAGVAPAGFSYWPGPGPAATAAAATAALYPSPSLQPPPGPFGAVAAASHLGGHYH
How it was run: as §1

ETV5 = ETV5 (Homo sapiens, UniProt P41161 1-510); settings: protein: recombinant; tags: N-terminal GST; dsDNA, one strand shown
How it was run: as §1

HSF1 = HSF1 (Homo sapiens, UniProt Q00613 1-529); settings: protein: recombinant; tags: N-terminal GST; chain copies: 3; dsDNA, one strand shown
How it was run: as §1

SPIC = target: T8, SPIC (Homo sapiens, UniProt Q8N5J4 1-248); settings: protein: recombinant; tags: N-terminal GST; dsDNA, one strand shown
T8 sequence: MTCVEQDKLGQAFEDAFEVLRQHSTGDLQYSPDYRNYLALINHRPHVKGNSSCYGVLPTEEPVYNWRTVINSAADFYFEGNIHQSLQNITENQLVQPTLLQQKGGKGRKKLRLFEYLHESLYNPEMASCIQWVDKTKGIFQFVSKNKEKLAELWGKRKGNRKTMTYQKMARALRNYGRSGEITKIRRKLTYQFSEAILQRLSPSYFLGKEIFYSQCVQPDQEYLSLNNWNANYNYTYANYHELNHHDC
How it was run: as §1

ELF4 = ELF4 (Homo sapiens, UniProt Q99607 1-663); settings: protein: recombinant; tags: N-terminal GST; dsDNA, one strand shown
How it was run: as §1

ELK4 = target: T9, ELK4 (Homo sapiens, UniProt P28324-2 1-405); settings: protein: recombinant; tags: N-terminal GST; dsDNA, one strand shown
T9 sequence: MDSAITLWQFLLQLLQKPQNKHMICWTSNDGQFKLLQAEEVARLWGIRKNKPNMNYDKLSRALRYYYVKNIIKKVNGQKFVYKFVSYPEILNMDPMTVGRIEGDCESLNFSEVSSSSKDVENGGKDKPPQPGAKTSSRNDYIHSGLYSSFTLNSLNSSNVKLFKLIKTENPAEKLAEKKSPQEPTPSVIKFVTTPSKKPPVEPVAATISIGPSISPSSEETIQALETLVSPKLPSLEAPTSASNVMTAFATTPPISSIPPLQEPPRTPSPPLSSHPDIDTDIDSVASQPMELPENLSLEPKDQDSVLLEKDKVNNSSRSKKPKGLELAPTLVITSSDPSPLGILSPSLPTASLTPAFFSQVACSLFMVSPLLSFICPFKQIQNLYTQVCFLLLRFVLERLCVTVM
How it was run: as §1

ETV2 = target: T10, ETV2 (Homo sapiens, UniProt O00321 1-342); settings: protein: recombinant; tags: N-terminal GST; dsDNA, one strand shown
T10 sequence: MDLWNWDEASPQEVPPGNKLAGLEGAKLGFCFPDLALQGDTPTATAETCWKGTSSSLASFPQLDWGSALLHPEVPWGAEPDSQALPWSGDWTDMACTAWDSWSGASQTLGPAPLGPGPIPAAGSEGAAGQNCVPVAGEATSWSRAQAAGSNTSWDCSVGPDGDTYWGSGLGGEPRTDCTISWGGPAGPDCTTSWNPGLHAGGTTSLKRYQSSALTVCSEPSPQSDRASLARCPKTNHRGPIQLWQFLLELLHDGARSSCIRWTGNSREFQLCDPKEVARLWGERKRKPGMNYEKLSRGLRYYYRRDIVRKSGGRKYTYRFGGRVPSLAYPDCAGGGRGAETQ
How it was run: as §1

ELF3 = target: T11, ELF3 (Homo sapiens, UniProt P78545 1-371); settings: protein: recombinant; tags: N-terminal GST; dsDNA, one strand shown
T11 sequence: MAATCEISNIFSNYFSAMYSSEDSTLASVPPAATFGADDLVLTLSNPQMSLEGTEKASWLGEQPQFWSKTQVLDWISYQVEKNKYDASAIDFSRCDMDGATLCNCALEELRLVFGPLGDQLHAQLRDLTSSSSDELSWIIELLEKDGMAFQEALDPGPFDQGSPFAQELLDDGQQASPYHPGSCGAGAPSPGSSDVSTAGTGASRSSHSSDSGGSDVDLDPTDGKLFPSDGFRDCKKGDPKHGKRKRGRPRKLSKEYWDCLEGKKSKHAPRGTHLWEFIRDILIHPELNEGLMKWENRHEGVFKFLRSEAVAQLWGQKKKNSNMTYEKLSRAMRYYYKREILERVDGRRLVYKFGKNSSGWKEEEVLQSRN
How it was run: as §1

CRX = CRX (Homo sapiens, UniProt O43186 1-299); settings: protein: recombinant; tags: N-terminal GST; dsDNA, one strand shown
How it was run: as §1

ETV1 = ETV1 (Homo sapiens, UniProt P50549 1-477); settings: protein: recombinant; tags: N-terminal GST; dsDNA, one strand shown
How it was run: as §1

HSF1, sequence (Q00613 whole entry): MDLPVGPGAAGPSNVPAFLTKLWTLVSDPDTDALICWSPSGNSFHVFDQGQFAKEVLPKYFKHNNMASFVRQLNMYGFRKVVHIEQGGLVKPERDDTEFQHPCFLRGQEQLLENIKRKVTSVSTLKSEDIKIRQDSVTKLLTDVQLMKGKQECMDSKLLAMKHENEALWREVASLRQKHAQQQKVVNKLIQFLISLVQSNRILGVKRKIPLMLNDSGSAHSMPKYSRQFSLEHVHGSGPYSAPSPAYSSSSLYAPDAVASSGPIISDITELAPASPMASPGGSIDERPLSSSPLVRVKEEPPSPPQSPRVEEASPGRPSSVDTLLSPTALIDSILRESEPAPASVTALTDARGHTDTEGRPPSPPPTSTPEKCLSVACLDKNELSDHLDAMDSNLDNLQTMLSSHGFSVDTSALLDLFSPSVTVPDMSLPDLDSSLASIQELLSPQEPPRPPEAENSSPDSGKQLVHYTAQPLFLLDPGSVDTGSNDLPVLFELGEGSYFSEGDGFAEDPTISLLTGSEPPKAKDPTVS
SPIB, sequence (Q01892 whole entry): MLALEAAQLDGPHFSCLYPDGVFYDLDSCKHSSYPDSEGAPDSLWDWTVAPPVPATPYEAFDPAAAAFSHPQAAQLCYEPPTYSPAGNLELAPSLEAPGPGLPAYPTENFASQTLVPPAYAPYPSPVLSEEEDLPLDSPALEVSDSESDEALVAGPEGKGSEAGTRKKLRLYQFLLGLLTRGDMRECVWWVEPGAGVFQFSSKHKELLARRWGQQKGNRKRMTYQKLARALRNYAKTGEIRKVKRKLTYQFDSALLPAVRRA
ETV5, sequence (P41161 whole entry): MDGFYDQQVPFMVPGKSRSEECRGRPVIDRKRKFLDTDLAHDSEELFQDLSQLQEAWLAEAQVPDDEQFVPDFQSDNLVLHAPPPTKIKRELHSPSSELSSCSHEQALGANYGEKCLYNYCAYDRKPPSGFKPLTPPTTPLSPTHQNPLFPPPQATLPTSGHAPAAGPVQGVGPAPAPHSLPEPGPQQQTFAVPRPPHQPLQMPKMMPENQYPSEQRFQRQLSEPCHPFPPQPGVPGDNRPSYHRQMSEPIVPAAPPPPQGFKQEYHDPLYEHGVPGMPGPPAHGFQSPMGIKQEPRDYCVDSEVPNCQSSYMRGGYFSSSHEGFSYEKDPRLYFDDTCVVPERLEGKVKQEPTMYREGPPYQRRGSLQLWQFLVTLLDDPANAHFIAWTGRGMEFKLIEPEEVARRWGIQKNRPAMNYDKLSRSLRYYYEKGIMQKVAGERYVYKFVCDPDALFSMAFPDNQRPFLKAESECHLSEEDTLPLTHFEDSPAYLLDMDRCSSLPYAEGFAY
ELF4, sequence (Q99607 whole entry): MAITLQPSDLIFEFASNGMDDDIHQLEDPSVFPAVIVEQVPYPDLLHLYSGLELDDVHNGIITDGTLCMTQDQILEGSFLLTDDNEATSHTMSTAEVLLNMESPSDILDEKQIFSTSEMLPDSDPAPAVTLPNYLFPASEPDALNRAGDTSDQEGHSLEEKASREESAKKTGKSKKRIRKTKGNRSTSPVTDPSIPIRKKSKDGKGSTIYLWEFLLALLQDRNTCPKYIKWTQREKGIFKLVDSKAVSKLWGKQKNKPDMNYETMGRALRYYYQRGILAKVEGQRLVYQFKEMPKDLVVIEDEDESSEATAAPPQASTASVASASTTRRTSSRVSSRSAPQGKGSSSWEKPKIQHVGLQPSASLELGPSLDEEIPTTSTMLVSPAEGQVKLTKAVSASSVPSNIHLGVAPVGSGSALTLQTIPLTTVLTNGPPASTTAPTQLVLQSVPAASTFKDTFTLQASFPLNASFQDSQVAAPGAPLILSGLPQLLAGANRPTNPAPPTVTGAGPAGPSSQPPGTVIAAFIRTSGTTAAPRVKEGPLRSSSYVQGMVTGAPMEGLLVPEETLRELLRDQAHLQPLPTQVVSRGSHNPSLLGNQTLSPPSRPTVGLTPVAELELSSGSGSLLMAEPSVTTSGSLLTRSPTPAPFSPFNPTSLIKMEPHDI
CRX, sequence (O43186 whole entry): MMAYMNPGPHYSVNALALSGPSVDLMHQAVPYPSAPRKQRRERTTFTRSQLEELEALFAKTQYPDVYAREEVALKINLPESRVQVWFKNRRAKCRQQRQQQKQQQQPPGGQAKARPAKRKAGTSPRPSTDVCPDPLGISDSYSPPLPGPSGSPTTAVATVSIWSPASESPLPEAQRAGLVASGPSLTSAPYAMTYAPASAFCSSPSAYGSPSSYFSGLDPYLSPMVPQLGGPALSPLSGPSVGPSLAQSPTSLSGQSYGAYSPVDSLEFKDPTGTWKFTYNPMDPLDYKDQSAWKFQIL
ELF1, sequence (P32519 whole entry): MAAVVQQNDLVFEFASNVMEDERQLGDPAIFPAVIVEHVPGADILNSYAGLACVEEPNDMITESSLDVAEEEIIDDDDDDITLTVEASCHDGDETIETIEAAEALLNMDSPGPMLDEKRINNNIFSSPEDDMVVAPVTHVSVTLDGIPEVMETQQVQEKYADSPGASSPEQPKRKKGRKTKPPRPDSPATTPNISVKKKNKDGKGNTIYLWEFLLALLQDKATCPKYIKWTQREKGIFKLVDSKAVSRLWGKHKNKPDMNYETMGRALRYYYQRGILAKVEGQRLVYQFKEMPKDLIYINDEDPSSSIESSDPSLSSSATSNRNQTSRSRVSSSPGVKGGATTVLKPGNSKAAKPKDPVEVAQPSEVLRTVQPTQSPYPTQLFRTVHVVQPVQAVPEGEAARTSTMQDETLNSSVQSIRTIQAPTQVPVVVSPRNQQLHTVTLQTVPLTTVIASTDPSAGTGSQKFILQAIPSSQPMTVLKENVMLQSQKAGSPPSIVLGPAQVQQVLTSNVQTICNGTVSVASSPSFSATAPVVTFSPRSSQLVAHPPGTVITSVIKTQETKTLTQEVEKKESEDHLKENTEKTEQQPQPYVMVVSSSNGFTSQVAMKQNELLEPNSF
ETV1, sequence (P50549 whole entry): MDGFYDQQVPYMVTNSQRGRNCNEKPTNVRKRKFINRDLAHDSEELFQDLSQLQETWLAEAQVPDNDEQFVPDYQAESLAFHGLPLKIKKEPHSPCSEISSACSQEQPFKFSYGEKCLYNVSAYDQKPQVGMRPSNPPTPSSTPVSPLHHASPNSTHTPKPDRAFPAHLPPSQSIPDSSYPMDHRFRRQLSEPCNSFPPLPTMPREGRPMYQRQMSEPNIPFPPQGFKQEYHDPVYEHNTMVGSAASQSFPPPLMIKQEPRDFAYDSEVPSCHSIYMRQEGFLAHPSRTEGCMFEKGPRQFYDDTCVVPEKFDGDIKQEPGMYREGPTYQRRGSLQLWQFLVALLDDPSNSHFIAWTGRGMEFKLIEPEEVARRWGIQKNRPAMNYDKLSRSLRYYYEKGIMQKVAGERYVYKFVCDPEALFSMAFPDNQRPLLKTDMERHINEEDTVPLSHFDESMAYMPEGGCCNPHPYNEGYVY

TAACTA
binding signal (FLI1): 1.36 fold enrichment (6-mer frequency, TF over GST control)
binding signal (ELK1): 1.29 fold enrichment (6-mer frequency, TF over GST control)
binding signal (GABPA): 1.46 fold enrichment (6-mer frequency, TF over GST control)
binding signal (ERG): 1.42 fold enrichment (6-mer frequency, TF over GST control)
binding signal (ELF1): 1.32 fold enrichment (6-mer frequency, TF over GST control)
binding signal (EHF): 1.27 fold enrichment (6-mer frequency, TF over GST control)
binding signal (SPI1): 1.3 fold enrichment (6-mer frequency, TF over GST control)
binding signal (SPIB): 1.35 fold enrichment (6-mer frequency, TF over GST control)
binding signal (ELK3): 1.32 fold enrichment (6-mer frequency, TF over GST control)
binding signal (FEV): 1.25 fold enrichment (6-mer frequency, TF over GST control)
binding signal (ETV5): 1.29 fold enrichment (6-mer frequency, TF over GST control)
binding signal (HSF1): 1.51 fold enrichment (6-mer frequency, TF over GST control)
binding signal (SPIC): 1.36 fold enrichment (6-mer frequency, TF over GST control)
binding signal (ELF4): 1.48 fold enrichment (6-mer frequency, TF over GST control)
binding signal (ELK4): 1.26 fold enrichment (6-mer frequency, TF over GST control)
binding signal (ETV2): 1.49 fold enrichment (6-mer frequency, TF over GST control)
binding signal (ELF3): 1.33 fold enrichment (6-mer frequency, TF over GST control)
binding signal (CRX): 1.87 fold enrichment (6-mer frequency, TF over GST control)
binding signal (ETV1): 1.24 fold enrichment (6-mer frequency, TF over GST control)
